PMC12136788
Changes are numbered by the printed parent chain. In all, about 5,800 sequences were measured (“enrichment r”: median about 0.54, highest 2% from about 16 on). The sample as a whole holds a higher share of the highest values than the screen did.

B1: chr6:105096826:105097152:-|3pUTR|ENSG00000112276|msi1|FALSE|unique (ssRNA)
RNA: GGGAGUUCUACAGUCCGACGAUCACUUGCAACCUAGUUUUAAAAUACAUGAGGAUUUUAUGAAAGCUUUAUACAGACAUUUAUAGGAAACUCAUUCUUUGAUUUUAGGUGCCAUUUAAAUUGAUAACACUUACUUUAUAAAAACAACAGAGGAUUGAGCAUCA
B2: chr6:117694021:117694122:+|CDS|ENSG00000153989|msi1|total|mutant (ssRNA)
RNA: GGGAGUUCUACAGUCCGACGAUCGCUGUCUCCGGAAGAUGGAAAAGCAGAUAUUGUAAGAGCUGCUCAGGACUUUUGCCAGUCCGCCGCCCAGAAGCAAAAGAGACCCACAGAUUUGGAUGCCGAUACGUCCGCCAGUUUACUCAACAGAGGAUUGAGCAUCA
B3: chr12:76028832:76028933:-|3pUTR|ENSG00000139289|msi1|FALSE|unique (ssRNA)
RNA: GGGAGUUCUACAGUCCGACGAUCAAAGGAAAAGACUGGAUAAACACAGGAUUUUCAGUAAGAAAACAACCCCAGUCUUGUCUUAGAAGCCACUUGUUGAGGAGUCUGUUGGGGGAAAAAAGAGGAUAUGCUUUUAAAGGUAGACAACAGAGGAUUGAGCAUCA
B4: chr8:41263181:41263319:-|3pUTR|ENSG00000104332|msi1|total|mutant (ssRNA)
RNA: GGGAGUUCUACAGUCCGACGAUCCUUAAGUGAUUUGCCUGUAAUUUUGGAUGAUUAAAAAAUGUGUAUAUAUAUCCGCUAAUCCGAAAUAUUCUACUUCUCUGUUGUCAAACUGAAAUUCAGAGCAAGUUCCUGAGUGCGUGGCAACAGAGGAUUGAGCAUCA
B5: chr10:17237356:17237519:+|3pUTR|ENSG00000026025|msi1_unk|total|mutant (ssRNA)
RNA: GGGAGUUCUACAGUCCGACGAUCAGACCGAUUUGGAACCGGAAUAAGCUCCCGUUCUUAACAACCGACACUCCUACAAGAUUCCGAAAAAAGUUUACAACAUAAUCCCGUUUACAGAAAAAUCUUGUGCCCGAAUACUUUUUACAACAGAGGAUUGAGCAUCA
B6: chr10:17237356:17237519:+|3pUTR|ENSG00000026025|msi1_unk|FALSE|overlapping (ssRNA)
RNA: GGGAGUUCUACAGUCCGACGAUCAGAUAGAUUUGGAAUAGGAAUAAGCUCUAGUUCUUAACAACCGACACUCCUACAAGAUUUAGAAAAAAGUUUACAACAUAAUCUAGUUUACAGAAAAAUCUUGUGCUAGAAUACUUUUUACAACAGAGGAUUGAGCAUCA
B7: chr6:117694021:117694122:+|CDS|ENSG00000153989|msi1|FALSE|unique (ssRNA)
RNA: B2 RNA with C83U, C84A, C86U, C87A, C122U, C123A, C131U, C132A
B8: chr8:41263181:41263319:-|3pUTR|ENSG00000104332|msi1|FALSE|unique (ssRNA)
RNA: B4 RNA with C75U, C76A, C83U, C84A
B9: chrX:120258281:120258382:+|3pUTR|ENSG00000177485|msi1|FALSE|bound_elsewhere (ssRNA)
RNA: GGGAGUUCUACAGUCCGACGAUCUGUACAAUCUUCCCUGUCAUGACUUUAAGUUCUACUUUUCAUUAACCAUGGCCUGAUAUUAGUUCUUAGAGCUUCUUGUGGCAAAAAUAAAAUGAUUUAAUUCUGAUGUUUGAGUGCGUGCAACAGAGGAUUGAGCAUCA
B10: chr1:62654060:62654161:-|CDS|ENSG00000116641|unk|FALSE|unique (ssRNA)
RNA: GGGAGUUCUACAGUCCGACGAUCCUUGUUUUCUACCCAUCUCUUAUCCCAACUUUUUACAAAGGUGCCCCUUACCGAAGCAGUAGAUCCAGUGGAUUUGGAAGAUUACCUCAUUACUCAUCCUUUGGCUGUGGAUUCUGGGCCCAACAGAGGAUUGAGCAUCA
B11: chr8:86558718:86558819:+|3pUTR|ENSG00000085719|unk|total|mutant (ssRNA)
RNA: GGGAGUUCUACAGUCCGACGAUCCUGUUGUUGUUUUUGUUUACUUUCAUAUGAUGAAAAUGCUGUGUUUAAGUGUUUGUCAACCGGAAGAAUGGAAAACUGUUGGGAUGAUGUGGUUUGCAGGUUGCUGUGCCUGAUUCACAGCAACAGAGGAUUGAGCAUCA
B12: chr13:20822168:20822271:-|CDS|ENSG00000132953|unk|FALSE|unique (ssRNA)
RNA: GGGAGUUCUACAGUCCGACGAUCUCGAAAAAUCAGAGAAGAUUCAGAUAUGGCACAAGAUUCUCUGCAGUGCCUUGCCCAGUUAGCUUCUCUUCAUGGACCCAUCUUCCCAGAUGAAGGAUCACAAGUUGAUUAUCUAGCACACAACAGAGGAUUGAGCAUCA
B13: chr21:43758806:43758907:+|3pUTR|ENSG00000160209|msi1|FALSE|unique (ssRNA)
RNA: GGGAGUUCUACAGUCCGACGAUCACUUUCUUAAUCCAGUUUUUCAAACUUCUCCCUGUAGACCGUAAGGAUGAAUUCCACAAUAGGAUCCUUUUUAAAAUCGAUUUUAAAUUGUUGCCUAGUCCUGCCAAGGUUAUUAUGUGCCAACAGAGGAUUGAGCAUCA
B14: chr14:21351797:21351898:-|3pUTR|ENSG00000092201|msi1|FALSE|unique (ssRNA)
RNA: GGGAGUUCUACAGUCCGACGAUCGAGGAAGGCUCAAAGGAGUCAACAUUUAUAUCUGGAAGGGACAAGUCAUGCCUUGGGCCUAGAAUACCCUGAUGAGAAAAGAGAAGAGGAAGGGAGGCCAUAUCUACAACACAGCCUCUCCAACAGAGGAUUGAGCAUCA
B15: ENSG00000107863:be:win_1951|CDS|ENSG00000107863|bound_else_gene|NA|bound_elsewhere_windowed (ssRNA)
RNA: GGGAGUUCUACAGUCCGACGAUCCCAGUAAAUCACUUGCAUCAGAACAGUCUGUUGAAUCAGCAGACAUGGGUAAGGACUGACAGUGCCCCCGAUCAGCAAGUGGAGACUGGGAAAUCCCCCUCUUUAUCUGGAGCCUCUGCCCAACAGAGGAUUGAGCAUCA
B16: ENSG00000120802:stop:overlap|stop_codon|ENSG00000120802|stop_codon|NA|stop_codon (ssRNA)
RNA: GGGAGUUCUACAGUCCGACGAUCGUGGAACAUUAUUUGGAGGAGAAGUAUGCAAAGUAAUUAAAAAGCGUGGAAAUAAACACUAGUAAAAUUAAGGACAAAAAGACAUCUAUCUUAUCUUUCAGGUACUUUAUGCCAACAUUUCAACAGAGGAUUGAGCAUCA
B17: chr1:213241217:213241334:+|CDS|ENSG00000136643|unk|total|mutant (ssRNA)
RNA: GGGAGUUCUACAGUCCGACGAUCAGUUCUCCAAGAACAUCAGAUUCCCUCAGCCGAUCAAAAAACCGCCCCAUGGAAUUCUUCCGGACCGACAGUAAGGACCGCGCAAGUGAACUCCUGGGACUUGACUUUGGAGAAAAAUUGCAACAGAGGAUUGAGCAUCA
B18: ENSG00000177426:stop:overlap|stop_codon|ENSG00000177426|stop_codon|NA|stop_codon (ssRNA)
RNA: GGGAGUUCUACAGUCCGACGAUCCUCAAAGACAGAAGGAAUAUCUUUUUAUUGUAAACUUGAUAGUGUUAAAAGCUAAUAACUAGCUAUUUAGAGAACACAGAAACACUUGACAGUCAUCUAUCAGAUAGCAUUUCCUUUAAUCAACAGAGGAUUGAGCAUCA
B19: chr3:121431430:121432303:-|three_prime_utr|ENSG00000051341|control|control|control (ssRNA)
RNA: GGGAGUUCUACAGUCCGACGAUCUGGAAAGAACAGAGAUUACCCUUUCACCUACCUCAGCAAAACAAACUUUCAAGUCUUGAUAGACUUAGCCUAGUAAUUUUAUAGUGAGAGUUUCAAACUAUAUAUCAGUGUCUAUAGCAUCAACAGAGGAUUGAGCAUCA
B20: chr9:122240152:122240253:-|3pUTR|ENSG00000119446|msi1|FALSE|unique (ssRNA)
RNA: GGGAGUUCUACAGUCCGACGAUCCUUCUUGGAGUAUAGAAUUCACCAUUUUAUCCGUAAGUCUUCAAAGGAUUAUGGUGGACUAGAACUUACAUAGUGCAAAAUAGUCUUCUAUUUUUAAUAGGAACUUAGAAAAAACUUAGACAACAGAGGAUUGAGCAUCA
B21: chr1:213241217:213241334:+|CDS|ENSG00000136643|unk|FALSE|unique (ssRNA)
RNA: B17 RNA with C53U, C54A, C65U, C66A, C83U, C84A, C88U, C89A, C101U, C102A
B22: ENSG00000070961:be:win_4551|3pUTR|ENSG00000070961|bound_else_gene|NA|bound_elsewhere_windowed (ssRNA)
RNA: GGGAGUUCUACAGUCCGACGAUCAAUGAAAGAUGCUUGAAAUGCUUUUGUUAUUUCAGGCAAAUCAAAUUAAAUCAGACUAUCAAACUACAAGAGAACCUUAGUCUUUUUUGUUUUUGUCUAAACAUGUUAGUUUAGUGAUGUCAACAGAGGAUUGAGCAUCA
B23: chr9:122240152:122240253:-|3pUTR|ENSG00000119446|msi1|total|mutant (ssRNA)
RNA: GGGAGUUCUACAGUCCGACGAUCCUUCUUGGAGUACCGAAUUCACCAUUUUAUCCGUAAGUCUUCAAAGGAUUAUGGUGGACCCGAACUUACACCGUGCAAAACCGUCUUCUAUUUUUAACCGGAACUCCGAAAAAACUCCGACAACAGAGGAUUGAGCAUCA

molecular target: MSI1 full-length (mouse, UniProt Q61474 1-362); test: nsRBNS (natural sequence RNA bind-n-seq); RBNS binding buffer (assumed for nsRBNS): 25 mM Tris pH 7.5, 150 mM KCl, 3 mM MgCl2, 0.01% Triton X-100, 500 ug/ml BSA, 20 U/ml SUPERase-In, 4 C; UNK is unkempt and MSI1 is Musashi-1; names of the RNAs are library labels; protein concentration not given here; high values mean tight binding
Sequence (Q61474 whole entry): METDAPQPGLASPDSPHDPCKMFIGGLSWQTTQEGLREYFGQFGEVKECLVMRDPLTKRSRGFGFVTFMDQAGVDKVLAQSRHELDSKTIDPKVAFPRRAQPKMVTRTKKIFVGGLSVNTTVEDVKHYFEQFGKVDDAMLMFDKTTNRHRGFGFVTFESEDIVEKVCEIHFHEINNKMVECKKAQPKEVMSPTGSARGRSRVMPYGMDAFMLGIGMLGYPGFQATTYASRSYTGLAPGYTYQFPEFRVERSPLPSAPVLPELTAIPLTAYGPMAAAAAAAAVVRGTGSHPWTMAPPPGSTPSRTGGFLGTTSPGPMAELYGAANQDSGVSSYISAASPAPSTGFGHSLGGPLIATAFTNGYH

Binder	binding signal [enrichment R]
B1	1.13
B2	0.409
B3	0.854
B4	0.429
B5	0.307
B6	20.9
B7	17.5
B8	21.3
B9	0.662
B10	0.626
B11	0.342
B12	0.341
B13	0.936
B14	0.748
B15	0.425
B16	1.57
B17	0.533
B18	0.812
B19	17.4
B20	20.5
B21	24.6
B22	1.39
B23	0.272
